One assay deals with C33A. The experiment in a line: Primary qHTS to identify gynecologic anti-cancer compounds using libraries of approved drugs and bioactive compounds (AID 1345084). Note: nearly all actives have a fitted effect of over 55% in size. Note: potency is the fitted concentration of half-maximal effect. The conditions noted are these: Gynecologic cancer cell panel viability, ATPlite luminescence, 48 h; series mostly up to 57.5 µM. Put shortly:
(§1)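 ATP-based viability (ATPlite), 1,000 cells/well, 16 h pre-incubation, 48 h compound at 37 C, 5% CO2, 15 min RT before read.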
Background: In qHTS, concentration-response curves come from the screen itself.

A further assay has as its system CAOV3. The description is as above. The conditions noted are these: Gynecologic cancer cell panel viability, ATPlite luminescence, 48 h; series mostly up to 57.5 µM. Put shortly: as §1
The subject of another assay is CASKI. Described as above. As to conditions: Gynecologic cancer cell panel viability, ATPlite luminescence, 48 h; series mostly up to 57.5 µM. Put shortly: as §1
In general terms: In ATP-based viability assays light output follows the ATP content of the culture.

In another assay the test system is Es-2. The description is as above. The conditions noted are these: Gynecologic cancer cell panel viability, ATPlite luminescence, 48 h; series mostly up to 57.5 µM. Put shortly:
as §1

The next assay deals with NIH3T3. The experiment in a line: qHTS assay to identify novel small-molecules to repurpose for Merkel cell carcinoma treatment (AID 1296009). Note: nearly all actives have a fitted effect of over 60% in size. The conditions noted are these: MCC and control cell lines, CellTiter-Glo viability, 72 h; series mostly up to 44.8 µM. The method, boiled down: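 CellTiter-Glo luminescence after 72 hr compound exposure at 37 degree celsius gave cell viability. Libraries NPC and MIPE were run as 8- and 11-point dose responses; RLUs normalized to DMSO (negative) and no-cell (cytotoxicity) controls.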

For the next assay, the system named is Hek293T. Nature of the assay: Primary qHTS to identify gynecologic anti-cancer compounds using libraries of approved drugs and bioactive compounds (AID 1345084). Note: nearly all actives have a fitted effect of over 55% in size. Note: potency is the fitted concentration of half-maximal effect. The conditions noted are these: Gynecologic cancer cell panel viability, ATPlite luminescence, 48 h, control line for the selectivity index; series mostly up to 57.5 µM. Put shortly:
as §1

For a further assay, the system named is JEG-3. Described as above. As to conditions: Gynecologic cancer cell panel viability, ATPlite luminescence, 48 h; series mostly up to 57.5 µM. The method, boiled down: as §1
In another assay the test system is HeLa. The assay is described as above. As to conditions: Gynecologic cancer cell panel viability, ATPlite luminescence, 48 h; series mostly up to 57.5 µM. Put shortly: as §1

Inconclusive results are not listed. Active and inactive are the calls of the source. Calls come from the whole dose curve; as a rule, active = well fitted curve in the direction sought with a large enough effect; inconclusive = small, poorly fitted or top-dose-only effect, or another doubt; inactive = no such curve, though single readings can be large; an effect the other way counts as inactive or inconclusive.

As for `CC[C@@H](C)[C@@H]1OC2(C=C[C@H]1C)C[C@@H]1C[C@H](C/C=C(\C)[C@H](O[C@H]3C[C@H](OC)[C@H](O[C@H]4C[C@H](OC)[C@H](NC(C)=O)[C@H](C)O4)[C@H](C)O3)[C@H](C)/C=C/C=C3\CO[C@H]4[C@H](O)C(C)=C[C@@H](C(=O)O1)[C@@]34O)O2` (stereo not given in full), the Potency entry in the assay on C33A, in the assay with CAOV3, in the assay on CASKI and in the assay with Es-2 was “inactive” throughout.

As to `Cc1cc2occ(CN(C)CCN(C)Cc3cn(-c4cccc(C(F)(F)F)c4)c4ccccc34)c(=O)c2cc1C`, in the assay with C33A, the Potency was 31.6 µM (active).

In the case of `Cn1cc(-c2cnn3c(N)c(Br)c([C@@H]4CCCNC4)nc23)cn1`, the Potency result in the assay with C33A, in the assay with CAOV3 and in the assay on CASKI was “inactive” in each case.

`COC(=O)C1=COC(O[C@@H]2O[C@H](CO[C@@H]3O[C@H](COC(=O)/C=C\c4ccc(O)cc4)[C@@H](O)[C@H](O)[C@H]3O)[C@@H](O)[C@H](O)[C@H]2O)C2C(CO)=CCC12` (stereo not given in full): the Potency entry in the assay with C33A and in the assay with CAOV3 was “inactive” throughout.

As to `NC(=O)c1cccc2[nH]c(-c3ccc(C4CCCN4)cc3F)nc12` (stereo not given), in the assay with NIH3T3, the Potency entry is “inactive”. The Potency is 17.8 µM (active) in the assay with C33A; 10 µM (active) with CAOV3; 15.8 µM (active) in the assay with Es-2; 12.6 µM (active) in the assay with Hek293T; 11.2 µM (active) in the assay with JEG-3.

`CC(=O)NCc1cccc(OC[C@@H](O)CNCCc2ccc(NS(=O)(=O)c3ccccc3)cc2)c1`: the Potency result with NIH3T3, in the assay on C33A, in the assay on CASKI, with Es-2, in the assay with HeLa and in the assay on Hek293T was “inactive” throughout. In addition, the Potency result in the assay with JEG-3 is “inactive”.

Consider `CC1=CC2/C=C(\C)CCC(O)C/C=C/C(=O)OC23C(=O)NC(CC(C)C)C3C1C` (stereo not given), for which the Potency entry with NIH3T3, with C33A, with CASKI, with Es-2, in the assay with HeLa and with Hek293T was “inactive” each time. Further, the Potency entry in the assay with JEG-3 is “inactive”.

For the compound `CC(=O)C1=CCC2C3CC=C4CC(O)CC(O)C4(C)C3C(O)CC12C` (stereo not given), the Potency entry in the assay with NIH3T3, in the assay with CAOV3, in the assay on HeLa, in the assay with Hek293T and with JEG-3 was “inactive” in each case.

As for `O=C1Cc2c([nH]c3ccc(Br)cc23)-c2ncccc2N1`, the Potency result in the assay on NIH3T3, with C33A, in the assay with CASKI, with Es-2, in the assay with Hek293T and with JEG-3 was “inactive” each time.

In the case of `C=CC(C)(C)c1[nH]c2ccccc2c1C[C@@H]1NC(=O)[C@H](C)NC1=O`, the Potency result with NIH3T3, in the assay on C33A, in the assay on CASKI, in the assay with Es-2, in the assay on HeLa and in the assay on Hek293T was “inactive” throughout. The Potency result with JEG-3 is “inactive”.

Take `CC1(C)CCC(C)(C)c2cc(C#Cc3ccc(C(=O)O)cc3)ccc21`: the Potency result in the assay with NIH3T3, in the assay on C33A, with CAOV3, with Es-2, in the assay with HeLa and with Hek293T was “inactive” in each case. The Potency result in the assay on JEG-3 was “inactive”.

Consider `CCC(C)C(=O)OC12C(OC(C)=O)C(C)C3(O)C(C=C(CO)CC4(O)C(=O)C(C)=CC43)C1C2(C)C` (stereo not given), for which the Potency entry in the assay with NIH3T3, in the assay with CAOV3, with CASKI, in the assay on HeLa, with Hek293T and in the assay on JEG-3 was “inactive” throughout. For the same compound, the Potency with Es-2 is 0.316 µM (active).

In the case of `C/C=C(/C)C(=O)O[C@H]1C=C(CO)C(=O)[C@H](OC(=O)/C(C)=C/CO)[C@H]1C(C)C`, the Potency with C33A is 10 µM (active).

With `C[C@H]1CC[C@@]2(OC1)O[C@H]1CC3C4CC[C@H]5C[C@@H](O)CC[C@]5(C)C4=CC(=O)[C@]3(C)[C@H]1[C@@H]2C` (stereo not given in full), the Potency entry with NIH3T3, in the assay with C33A, with CASKI, in the assay with Es-2, in the assay on HeLa and in the assay on Hek293T was “inactive” throughout. Further, the Potency entry with JEG-3 was “inactive”.

On to `COc1cc2nc(N3CCN(C(=O)COc4c(OC)cccc4C(C)C)CC3)nc(N)c2cc1OC`, for which the Potency result in the assay on NIH3T3, in the assay on C33A, with CASKI, with Es-2, with HeLa and in the assay on Hek293T was “inactive” in each case. Besides, the Potency entry with JEG-3 was “inactive”.

In the case of `CNCCC(c1cccs1)c1ccc(O)c2ccccc12` (stereo not given), the Potency entry in the assay on NIH3T3, with C33A, in the assay with CASKI, in the assay with Es-2, in the assay on HeLa and with Hek293T was “inactive” in each case.

For the compound `CCCN(CCc1ccsc1)C1CCc2c(O)cccc2C1` (stereo not given), the Potency entry in the assay with NIH3T3, with C33A, in the assay on CASKI, in the assay on Es-2, with HeLa and in the assay with Hek293T was “inactive” each time. In addition, the Potency entry in the assay on JEG-3 is “inactive”.

With `O=c1[nH]c2ccccc2n1CCN1CCN(c2cccc(C(F)(F)F)c2)CC1`, the Potency entry in the assay on NIH3T3, in the assay with C33A, in the assay with CASKI, in the assay on Es-2, in the assay with HeLa and with Hek293T was “inactive” throughout. Also, the Potency entry in the assay with JEG-3 is “inactive”.

`COc1ccc(-c2ccccc2)cc1NS(=O)(=O)c1cc(Cl)cc(Cl)c1O`: the Potency entry in the assay on C33A is “inactive”.

Turning to `O=C(Nc1ncc([N+](=O)[O-])s1)c1ccccc1O`, the Potency entry with NIH3T3, with C33A, in the assay on CAOV3, in the assay on CASKI, in the assay on HeLa and in the assay on Hek293T was “inactive” each time. The Potency entry with JEG-3 was “inactive”.

Source of the values: PubChem BioAssay (NCATS).
